Screen size: about 39,000 compounds; about 1,500 (3.8%) were called active. This is one part of a sample in which actives are shown more often than they occur.

This assay deals with HSkMC (human skeletal muscle cells). Kind of assay: cytotoxicity call (relative viability < 0.9). Particulars: 10 µM.
Consider `Cc1ccc(S(=O)(=O)N(C)C[C@H]2Oc3ccc(NC(=O)Nc4ccc(C(F)(F)F)cc4)cc3C(=O)N([C@@H](C)CO)C[C@@H]2C)cc1`, for which the cytotoxicity call is “inactive”. For the compound `COc1ccc(CN(C)C[C@@H]2OCCCC[C@H](C)Oc3ccc(NC(=O)CCC(F)(F)F)cc3C(=O)N([C@@H](C)CO)C[C@@H]2C)cc1`, the cytotoxicity call was “inactive”. Consider `Cc1noc(C)c1S(=O)(=O)N(C)C[C@@H]1Oc2ccc(NS(=O)(=O)c3ccc(Cl)cc3)cc2C(=O)N([C@H](C)CO)C[C@@H]1C`, for which the cytotoxicity call was “inactive”. As for `NC(=S)N/N=C/c1ccncc1`, the cytotoxicity call was “inactive”. Regarding `C[C@H]1CN([C@@H](C)CO)C(=O)c2cccc(NC(=O)Nc3ccc(C(F)(F)F)cc3)c2O[C@H]1CN(C)Cc1ccc(C(F)(F)F)cc1`, the cytotoxicity call is “inactive”. For the compound `C[C@H](CO)N1C[C@H](C)[C@@H](CN(C)Cc2ccc(C(F)(F)F)cc2)Oc2ccc(NC(=O)Nc3ccc4c(c3)OCO4)cc2CC1=O`, the cytotoxicity call was “active”. Take `Cc1noc(C)c1NC(=O)Nc1ccc2c(c1)CC(=O)N([C@@H](C)CO)C[C@@H](C)[C@@H](CN(C)Cc1ccc(-c3ccccc3)cc1)O2`: the cytotoxicity call is “inactive”. On to `Cn1cnc(CCNC(=O)C[C@H]2CC[C@@H]3[C@H](COC[C@H](O)CN3C(=O)Nc3ccc(Cl)cc3)O2)c1`, for which the cytotoxicity call is “inactive”.

With `C[C@@H]1CN([C@H](C)CO)C(=O)c2cc(NC(=O)Nc3ccc(C(F)(F)F)cc3)ccc2O[C@H]1CN(C)S(=O)(=O)c1ccc(F)cc1`, the cytotoxicity call is “active”. The result for `C[C@@H]1CN([C@@H](C)CO)C(=O)Cc2cc(NC(=O)Nc3ccc(C(F)(F)F)cc3)ccc2O[C@@H]1CN(C)Cc1ccc(-c2ccccc2)cc1` reads “active”. `CC(C)OC(=O)c1nnc(N)[nH]1`: the cytotoxicity call was “inactive”. With `Cc1noc(C)c1S(=O)(=O)Nc1ccc2c(c1)C(=O)N([C@@H](C)CO)C[C@H](C)[C@H](CN(C)S(=O)(=O)c1cccs1)O2` the entry was “inactive”; with `C[C@@H]1CN([C@H](C)CO)C(=O)c2ccccc2-c2ccccc2CO[C@@H]1CN(C)Cc1ccc(Cl)c(Cl)c1`, “inactive”. In the case of `C[C@@H]1CN([C@H](C)CO)C(=O)c2cc(NC(=O)Nc3cccc4ccccc34)ccc2O[C@@H](C)CCCCO[C@@H]1CN(C)CC1CCCCC1`, the cytotoxicity call is “active”. The result for `COc1ccc(S(=O)(=O)Nc2ccc3c(c2)C(=O)N([C@H](C)CO)C[C@H](C)[C@H](CN(C)S(=O)(=O)c2cn(C)cn2)OCCCC[C@H](C)O3)cc1` reads “inactive”. The result for `COc1ccc(NC(=O)Nc2cccc3c2O[C@@H](CN(C)Cc2ccc(Oc4ccccc4)cc2)[C@@H](C)CN([C@@H](C)CO)C3=O)cc1` reads “inactive”. `C[C@H](CO)N1C[C@H](C)[C@@H](CN(C)C(=O)CCCN(C)C)OCCCC[C@H](C)Oc2ccc(NS(=O)(=O)c3cn(C)cn3)cc2C1=O`: the cytotoxicity call is “inactive”. For the compound `CCCCC(=O)OCC(=O)[C@]1(O)Cc2c(O)c3c(c(O)c2[C@@H](O[C@H]2C[C@H](NC(=O)C(F)(F)F)[C@H](O)[C@H](C)O2)C1)C(=O)c1c(OC)cccc1C3=O`, the cytotoxicity call was “active”.

On to `C[C@@H]1CCCCO[C@@H](CN(C)C(=O)Nc2cccc3ccccc23)[C@H](C)CN([C@@H](C)CO)C(=O)c2cc(NC(=O)Nc3cccc4ccccc34)ccc2O1`, for which the cytotoxicity call is “active”. As to `C[C@@H]1CCCCO[C@@H](CN(C)Cc2ccncc2)[C@@H](C)CN([C@H](C)CO)C(=O)c2cc(NC(=O)Nc3ccc(C(F)(F)F)cc3)ccc2O1`, the cytotoxicity call was “inactive”. Regarding `COc1ccc(C[C@@H]2c3cc(OC)c(OC)cc3CC[N@+]2(C)CCC(=O)OCCCCCOC(=O)CC[N@@+]2(C)CCc3cc(OC)c(OC)cc3[C@H]2Cc2ccc(OC)c(OC)c2)cc1OC`, the cytotoxicity call was “active”. As to `Cc1noc(C)c1S(=O)(=O)N(C)C[C@@H]1OCCCC[C@H](C)Oc2ccc(NC(=O)Nc3ccccc3)cc2C(=O)N([C@H](C)CO)C[C@H]1C`, the cytotoxicity call was “active”. Regarding `O=C(CCCCCNC(=O)OCc1ccc(CO[C@@H]2C[C@H](c3ccc(C(F)(F)F)cc3)C=C(C(=O)N3CCN(Cc4ccc5c(c4)OCO5)CC3)O2)cc1)NO`, the cytotoxicity call was “inactive”.

In the case of `Cc1ccc2sc(N(CCCN(C)C)C(=O)c3ccc(S(=O)(=O)N(C)Cc4ccccc4)cc3)nc2c1C`, the cytotoxicity call is “active”. Regarding `N#C[C@@H]1[C@H](c2ccc(C#Cc3ccccn3)cc2)[C@@H](CO)N1C(=O)CN1CCOCC1`, the cytotoxicity call is “inactive”. As for `O=C(N[C@H]1CC=CC[C@H](CC(=O)N(CCO)Cc2ccccc2)C(=O)NCC(c2ccccc2)OC1=O)OCC1c2ccccc2-c2ccccc21` (stereo partly drawn), the cytotoxicity call is “inactive”. Regarding `O=C([O-])C(O)C(O)C(O)C(O)CO.[Na+]` (stereo not drawn), the cytotoxicity call is “inactive”. On to `O=C(C[C@H]1C[C@@H]2c3cc(NC(=O)c4ccc5c(c4)OCO5)ccc3O[C@@H]2[C@H](CO)O1)NCc1ccc(Oc2ccccc2)cc1`, for which the cytotoxicity call is “inactive”.

As for `C[C@H]1CN([C@@H](C)CO)C(=O)c2cc(NC(=O)Cc3cn(C)c4ccccc34)ccc2O[C@@H]1CN(C)Cc1ccc(Cl)c(Cl)c1`, the cytotoxicity call is “active”. Turning to `C[C@@H]1CN([C@@H](C)CO)C(=O)c2cccc(NS(C)(=O)=O)c2O[C@@H]1CN(C)S(=O)(=O)c1cccs1`, the cytotoxicity call is “inactive”. For `C[C@@H]1CN([C@H](C)CO)C(=O)Cc2cc(NC(=O)Cc3ccccc3)ccc2O[C@H]1CN(C)Cc1ccc(Cl)c(Cl)c1`, the cytotoxicity call was “inactive”.

In the case of `CN(C)C1CCN(C(=O)c2cnc(-c3noc4cc(-c5ccccc5C(F)(F)F)ccc34)s2)CC1`, the cytotoxicity call is “inactive”. On to `C[C@H]1CN([C@@H](C)CO)C(=O)CCCn2cc(nn2)CO[C@H]1CN(C)C(=O)C1CC1`, for which the cytotoxicity call was “inactive”. In the case of `C[C@@H]1CN([C@H](C)CO)C(=O)c2cccc(NC(=O)NC3CCCCC3)c2O[C@@H]1CN(C)C(=O)Nc1ccc(C(F)(F)F)cc1`, the cytotoxicity call is “inactive”. Regarding `C[C@@H]1CN([C@H](C)CO)C(=O)c2cc(NC(=O)Nc3ccc(C(F)(F)F)cc3)ccc2O[C@H]1CN(C)C(=O)NC1CCCCC1`, the cytotoxicity call was “inactive”. For `C[C@@H]1CN([C@H](C)CO)C(=O)c2cc(NS(=O)(=O)c3ccccc3)ccc2O[C@@H]1CN(C)Cc1ccc(Oc2ccccc2)cc1`, the cytotoxicity call was “active”. As to `Cc1noc(C)c1S(=O)(=O)Nc1cccc2c1O[C@H](CN(C)S(=O)(=O)c1ccccc1)[C@H](C)CN([C@@H](C)CO)C2=O`, the cytotoxicity call was “inactive”. Regarding `C[C@H]1CN([C@@H](C)CO)C(=O)c2cc(NC(=O)Nc3ccc(C(F)(F)F)cc3)ccc2O[C@H]1CN(C)C(=O)Nc1ccc2c(c1)OCO2`, the cytotoxicity call is “inactive”.

Consider `COc1ccc(NC(=O)N(C)C[C@H]2OCCCC[C@H](C)Oc3ccc(NC(=O)Nc4ccc5c(c4)OCO5)cc3C(=O)N([C@@H](C)CO)C[C@@H]2C)cc1`, for which the cytotoxicity call is “inactive”. The result for `C[C@@H]1CN([C@@H](C)CO)S(=O)(=O)c2ccc(-c3cncnc3)cc2O[C@H]1CN(C)C(=O)Cc1cccnc1` reads “inactive”; that for `COCC(=O)N1C[C@@H](C)[C@H](OC)CN(C)C(=O)c2ccc(NC(=O)Nc3cccc(F)c3)cc2OC[C@@H]1C`, “inactive”; that for `C[C@H]1CN([C@@H](C)CO)C(=O)c2cc(NC(=O)Nc3ccc(F)cc3)ccc2O[C@@H]1CN(C)Cc1ccc(-c2ccccc2)cc1`, “inactive”. For the compound `C[C@@H]1CN([C@@H](C)CO)C(=O)c2cc(NS(C)(=O)=O)ccc2O[C@@H]1CN(C)S(=O)(=O)c1ccc(Cl)cc1`, the cytotoxicity call is “inactive”. As to `C[C@@H]1CN([C@H](C)CO)C(=O)Cc2cc(NC(=O)c3ccncc3)ccc2O[C@H]1CN(C)Cc1ccc2c(c1)OCO2`, the cytotoxicity call was “inactive”. As to `CN(C)CCCNC(=O)C[C@@H]1CC[C@H](NS(=O)(=O)c2ccccc2)[C@@H](CO)O1`, the cytotoxicity call was “inactive”. With `C[C@@H]1CN([C@H](C)CO)C(=O)Cc2cc(NC(=O)C3CCCCC3)ccc2O[C@@H]1CN(C)Cc1ccc(Oc2ccccc2)cc1` the entry was “active”; with `C[C@@H]1CN([C@@H](C)CO)C(=O)Cc2cc(NS(=O)(=O)c3cccs3)ccc2O[C@@H]1CN(C)Cc1ccc(-c2ccccc2)cc1`, “inactive”; with `C[C@@H]1CCCCO[C@@H](CN(C)C(=O)Cc2ccccc2)[C@@H](C)CN([C@@H](C)CO)C(=O)c2cc(NC(=O)Nc3ccc(C(F)(F)F)cc3)ccc2O1`, “inactive”.

Take `C[C@H](CO)N1C[C@H](C)[C@@H](CN(C)C(=O)Nc2ccc(-c3ccccc3)cc2)OCc2ccccc2-c2ccccc2C1=O`: the cytotoxicity call was “inactive”. With `CC(C)NC(=O)N1Cc2cc(C(=O)NC3Cc4ccccc4C3)nc(-c3cccc(-c4cccnc4)c3)c2[C@H]1CCO`, the cytotoxicity call is “active”. With `C[C@H]1CN([C@@H](C)CO)C(=O)Cc2cc(NC(=O)Nc3ccc4c(c3)OCO4)ccc2O[C@@H]1CN(C)Cc1ccc(Oc2ccccc2)cc1` the entry was “inactive”; with `C=CCC[C@@H](Cc1ccc(F)cc1)C(=O)OC[C@@H](Cc1c[nH]c2ccccc12)NC(=O)[C@@H](CC=C)CC(=O)N[C@@H](CO)Cc1ccccc1`, “inactive”; with `C[C@@H]1CN([C@H](C)CO)C(=O)c2cc(C#Cc3ccccc3F)cnc2O[C@@H]1CN(C)C(=O)c1ccc2c(c1)OCO2`, “inactive”.

Consider `C[C@@H]1CCCCO[C@@H](CN(C)Cc2ccc3c(c2)OCO3)[C@H](C)CN([C@H](C)CO)C(=O)c2cc(NC(=O)Nc3ccc4c(c3)OCO4)ccc2O1`, for which the cytotoxicity call was “inactive”. In the case of `C[C@@H]1CCCCO[C@H](CN(C)Cc2ccc(Cl)c(Cl)c2)[C@@H](C)CN([C@@H](C)CO)C(=O)c2cc(NS(=O)(=O)c3ccc(F)cc3)ccc2O1`, the cytotoxicity call was “active”. For the compound `Cc1noc(C)c1NC(=O)Nc1ccc2c(c1)C(=O)N([C@@H](C)CO)C[C@H](C)[C@@H](CN(C)Cc1ccc(C(=O)Nc3ccccc3N)cc1)O2`, the cytotoxicity call was “inactive”. The result for `O=C(Nc1cc(Cl)ccc1Cl)c1cc(Br)ccc1NS(=O)(=O)c1ccc(Cl)c([N+](=O)[O-])c1` reads “inactive”. Turning to `C[C@H]1CN([C@@H](C)CO)C(=O)Cc2cc(NC(=O)Nc3cccc4ccccc34)ccc2O[C@H]1CN(C)C(=O)Nc1ccccc1`, the cytotoxicity call was “inactive”. With `CCCCCCCCc1ccc(-c2ccc(C(=O)O)cc2)cc1`, the cytotoxicity call was “inactive”. `COc1ccccc1-c1cccc(-c2nc(C(=O)Nc3nccs3)cc3c2[C@H](CCO)N(C(=O)CC2CC2)C3)c1`: the cytotoxicity call was “inactive”. Take `C[C@@H]1CCCCO[C@H](CN(C)C(=O)NC2CCCCC2)[C@@H](C)CN([C@@H](C)CO)C(=O)c2cc(NC(=O)Nc3ccc(C(F)(F)F)cc3)ccc2O1`: the cytotoxicity call was “inactive”.

Regarding `C[C@H](CO)N1C[C@H](C)[C@@H](CN(C)Cc2ccc(C(F)(F)F)cc2)Oc2c(NS(=O)(=O)c3ccc(Cl)cc3)cccc2C1=O`, the cytotoxicity call was “inactive”.

Regarding `C[C@@H]1CN([C@@H](C)CO)C(=O)Cc2cc(NS(=O)(=O)c3ccccc3)ccc2O[C@H]1CN(C)Cc1ccc(-c2ccccc2)cc1`, the cytotoxicity call was “inactive”.

The values are drawn from the antibiotic and cytotoxicity screens of Wong et al. (2023).
